FLuc counter: qHTS profiling assay for firefly luciferase inhibitor/activator using purifed enzyme and Km concentrations of substrates (counterscreen for miR-21 project); AID 588342, 2011; Potency, µM (titrated, usually from 57.5 µM), most hits filed as inhibitors; purified FLuc, Km substrates, luminescence inhibition; Luciferin 4-monooxygenase (Photinus pyralis), P08659; 360,000 compounds, 6.9% hits; further: nearly all actives have a fitted effect of over 55% in size
Target sequence (P08659 whole entry, looked up): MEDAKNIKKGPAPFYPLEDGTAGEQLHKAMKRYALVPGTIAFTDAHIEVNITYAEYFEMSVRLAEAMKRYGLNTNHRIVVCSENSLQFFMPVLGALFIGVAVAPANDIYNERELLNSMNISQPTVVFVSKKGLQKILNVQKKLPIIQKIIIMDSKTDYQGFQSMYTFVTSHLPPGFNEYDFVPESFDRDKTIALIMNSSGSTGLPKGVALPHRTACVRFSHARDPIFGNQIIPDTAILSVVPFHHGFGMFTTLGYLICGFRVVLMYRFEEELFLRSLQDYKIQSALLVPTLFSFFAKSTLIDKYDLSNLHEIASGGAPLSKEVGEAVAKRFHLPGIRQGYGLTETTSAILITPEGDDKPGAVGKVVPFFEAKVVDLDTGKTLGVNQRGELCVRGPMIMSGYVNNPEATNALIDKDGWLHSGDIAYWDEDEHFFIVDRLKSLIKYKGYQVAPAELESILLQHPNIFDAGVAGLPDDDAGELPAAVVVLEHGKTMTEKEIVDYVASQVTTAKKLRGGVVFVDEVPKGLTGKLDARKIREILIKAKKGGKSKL
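Purified P. pyralis luciferase, 10 nM final, with Km-level 10 uM D-luciferin and 10 uM ATP in 50 mM Tris acetate pH 7.5, 10 mM Mg acetate, 0.01% Tween-20, 0.05% BSA; 6-point qHTS titration about 60 µM downward; luminescence read.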
Rab9 promoter act: qHTS Assay for Rab9 Promoter Activators; Huh7 Rab9 promoter-luciferase reporter, luminescence, 24 h; Potency, µM (doses to about 9.22 µM), actives largely listed as activators; 320,000 compounds, 2.8% hits; further: nearly all actives have a fitted effect of over 60% in size
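Huh7 cells stably carrying Rab9 promoter–luciferase reporter, plated 1500 cells/well, compound added after 2 h and incubated 24 h at 37 °C; luciferase luminescence then read after 10 min with detection reagent.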
SMN2 splice enh: qHTS Assay for Enhancers of SMN2 Splice Variant Expression | HEK293 SMN2-luciferase splicing reporter, luminescence, 30-36 h | Potency, µM (titrated, usually from 46.1 µM), most hits filed as activators | 210,000 compounds, 2.8% hits | AID 1458, 2008; further: nearly all actives have a fitted effect of over 55% in size
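qHTS luciferase splicing reporter: luminescence rises when SMN2 exon 7 is included in transfected HEK293 cells. Compound exposure lasted 30-36 h at 37C, with 4.5 mM final sodium butyrate as control, followed by a ONE-Glo read.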
ELG1 genotox: qHTS screen for small molecules that induce genotoxicity in human embryonic kidney (HEK293T) cells expressing luciferase-tagged ELG1; AID 504466, 2011; 330,000 compounds, 1.3% hits; HEK293T ELG1-luciferase reporter, luminescence, 16 h; Potency, µM (series often up to 46 µM), hits mostly activators; further: nearly all actives have a fitted effect of over 60% in size
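DMSO vehicle served as control against compound-treated ELG1-luciferase HEK293T cells; exposure lasted 16 hr at 37 °C and 5% CO2, followed by ONE-Glo luminescence detection after 30 min.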
NPC1 promoter act: qHTS Assay for NPC1 Promoter Activators; Huh7 NPC1 promoter luciferase reporter, 24 h; Potency, µM (titrated, usually from 9.22 µM), usual class: activators; 320,000 compounds, 2.4% hits; AID 485313, 2010; further: nearly all actives have a fitted effect of over 60% in size
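NPC1 promoter–luciferase Huh7 cells; 24 h compound; luminescence.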
Hits are given with their value; - = inactive; ? = inconclusive; . = no result given; [ ] = remark or other dose. Most compounds without a hit are left out; they make up all but 7.4% or so of the library. The call rests on the fitted dose curve; in most records, active means well fitted curve in the direction sought with a large enough effect; inconclusive means small, poorly fitted or top-dose-only effect, or another doubt; inactive means no such curve, though single readings can be large; an effect the other way counts as inactive or inconclusive.

SMILES | FLuc counter | Rab9 promoter act | SMN2 splice enh | ELG1 genotox | NPC1 promoter act
O=C(Nc1ccccc1)c1ccc(-c2ccc([N+](=O)[O-])cc2)o1 | 13.5µM | - | . | - | ?
CCOC(=O)C1CCCN(C(=O)CCc2nnc(-c3ccc(C(C)=O)s3)o2)C1 (stereo unspecified) | 11µM | 0.79µM | . | 18µM | 2.5µM
CNC(=O)c1csc(-c2ccc(C)cc2)n1 | 16.9µM | ? | - | ? | ?
CC(NS(=O)(=O)c1ccc(OCC(=O)NCc2cccnc2)cc1)c1ccccc1 (stereo unspecified) | - | - | . | - | -
CN(C)CC#Cc1cncc(C(=O)NNC(=O)Nc2ccc(Cl)cc2)c1 | 24µM | - | . | - | -
COc1cccc([C@@H]2Oc3ccc(OC)cc3C(=O)[C@H]2OC(=O)Nc2ccc(C)c(Br)c2)c1 | . | . | - | . | .
CCN(CC)C(=O)Oc1ccc2ccccc2c1Br | 19µM | ? | ? | - | ?
O=C(Oc1ccc2ccc(O)cc2c1)c1ccccc1Cl | 2.4µM | - | . | ? | -
Cc1ccccc1CN1CCC(N2CCC(C(=O)NCC3CCCO3)CC2)CC1 (stereo unspecified) | - | - | . | - | -
CCOc1ccc(CNC(=O)c2ccc(NC(=O)c3nsc4ccccc34)cc2)cc1 | 7.6µM | . | . | . | .
CN(Cc1cn(-c2ccccc2)nc1-c1ccc(Cl)cc1)C(=O)CCC(=O)O | 11µM | - | - | - | -
COc1ccc(/C=C2\CCc3ccccc3C2=O)cc1Cn1cccn1 | 5.4µM | - | - | ? | -
O=c1c2ccccc2nnn1CSc1nnc2sc3ccccc3n12 | 1.9µM | 0.316µM | 2.24µM | ? | 0.398µM
CCOc1ccc(C(=O)Nc2cc(-c3nc4ccccc4[nH]3)ccc2C)cc1[N+](=O)[O-] | 8.5µM | - | - | - | -
Cc1ccc(C(=O)NC2CCCCCC2)cc1S(=O)(=O)N1CCOCC1 | - | - | . | ? | ?
Cc1cc(C(=O)COC(=O)c2ccc(O)cc2)c(C)n1-c1ccccc1F | 2.4µM | ? | - | ? | ?
O=C(NCc1ccccc1Cl)c1ccc2oc(=O)n(Cc3ccccc3)c2c1 | - | . | . | . | .
COc1ccccc1NC(=O)c1cc2ccccc2o1 | 6.7µM | ? | 22µM | ? | ?
Cc1nc(-c2coc3cc(O)c(C)cc3c2=O)cs1 | 0.953µM | ? | 25.1µM | ? | ?
Nc1nc2c(-c3ccc(Br)cc3)nnn2c2ccccc12 | 0.43µM | 0.63µM | . | 12µM | 1µM
CC(=O)Nc1ccc(NC(=O)CCC(=O)Oc2ccc(C)cc2)cc1 | - | - | . | - | -
O=C(/C=C/c1cccs1)N1CCN(c2ccccc2)CC1 | ? | ? | - | - | -
COc1ccc2nc(SCC(=O)NC(C)(C)C)[nH]c2c1 | - | - | - | - | -
CCc1cccc(N2C(=O)CSC23C(=O)N(Cc2ccccc2F)c2ccccc23)c1 (stereo unspecified) | - | . | . | . | .
O=C(Nc1cccnc1)c1ccc(Br)s1 | -[2.3 µM] | - | - | - | -
SMILES | FLuc counter | Rab9 promoter act | SMN2 splice enh | ELG1 genotox | NPC1 promoter act
Cc1cccc2nc(CSc3nnc4ccccn34)cn12 | 11µM | . | ? | . | .
COc1ccc(-c2nc(CSCC(=O)N3CCN(c4ccccc4)CC3)c(C)o2)cc1 | - | . | - | . | .
C=C1C(=O)OC2C[C@@]3(C)CCCC(C)C3=CC12 (stereo partly specified) | . | . | - | . | .
Cc1nnc2c3ccccc3c(-c3cccs3)nn12 | - | - | 11µM | 13µM | -
Cc1cc(N2CCN(c3ccccc3)CC2)nc2ccccc12 | 15µM | - | . | - | -
O=C(Cn1cnc2cc([N+](=O)[O-])ccc2c1=O)Nc1ccccc1-c1ccccc1 | - | - | . | - | -
O=C(OCC(=O)N1CCN(C(=O)c2ccco2)CC1)c1ccccc1OCc1ccccc1 | - | - | - | - | -
CCOc1ccccc1N(CC)C(=O)c1nn(C)c2c1CSc1ccccc1-2 | - | - | . | - | -
Cc1oc(-c2cccc(Cl)c2)nc1CS(=O)(=O)CC(=O)NC(C)CCc1ccccc1 (stereo unspecified) | - | . | - | . | .
CC(NC(=O)c1ccc(NC(=O)CC2SC(N3CCCC3)=NC2=O)cc1)c1ccccc1 (stereo unspecified) | - | - | . | - | -
CCn1c(CCCOc2ccc(Cl)cc2Cl)nnc1SCC(=O)Nc1cc(F)ccc1C | 16.9µM | - | - | - | -
CCC1(c2ccc(OC)cc2)NC(=O)N(CC(=O)NC2CCCCC2C)C1=O (stereo unspecified) | . | - | . | - | -
Cc1ccc(NC(=O)Nc2ccc(F)c(Cl)c2)cc1 | 4.26µM | ? | 12.6µM | - | ?
C/C(=N/NC(=O)c1ccco1)c1cccnc1 | - | - | - | - | -
O=C(CCCOc1ccccc1)N1CCCCC1 | 1.51µM | ? | 2.51µM | 0.461µM | 0.501µM
COC(=O)c1c(C)[nH]c(O)c1C=Nc1ccc(C(C)C)cc1 | 8.49µM | ? | - | ? | ?
O=C(N/N=C/C=C/c1ccccc1)c1n[nH]c2c1CCC2 | - | - | - | ? | -
CCNC(=O)c1cnc2c(-c3ccccc3)c(C)nn2c1C | - | . | . | . | .
CCOC(=O)c1ccccc1NC(=O)CCc1c(C)nc2ncnn2c1C | - | . | - | . | .
CCOc1ccccc1CNCc1c(C(=O)O)c(C)n(Cc2ccc(Cl)cc2)c1C | - | . | - | . | .
O=C(NNC(=O)c1ccccc1O)c1cc2ccccc2o1 | 27µM | ? | . | ? | 4.5µM
CCc1ccc2oc(-c3ccc(OC)cc3)cc(=Nc3c(C)n(C)n(-c4ccccc4)c3=O)c2c1 | 8.49µM | ? | - | - | ?
Cc1oc2ccc(O)c(CN3CCN(C)CC3)c2c1C(=O)Nc1cccc(C(F)(F)F)c1 | - | . | - | . | .
CCN(CC)c1ccc(NC(=O)COC(=O)c2ccc3ccccc3n2)cc1 | 24µM | - | - | - | -
COC(=O)c1c(C)[nH]c(C(=O)/C=C/c2ccccc2)c1C | 0.477µM | 1.41µM | 2.24µM | 11.6µM | 2.24µM
SMILES | FLuc counter | Rab9 promoter act | SMN2 splice enh | ELG1 genotox | NPC1 promoter act
O=C(NNC(=O)c1ccccc1Cl)c1cccnc1 | - | - | . | - | -
COc1cc(CNc2ccc3[nH]c(=O)[nH]c3c2)cc(Cl)c1OCc1ccc(F)cc1 | - | . | . | . | .
CC1CCCC(NC(=O)C2CC(=O)N(Cc3ccccc3)C2)C1C (stereo unspecified) | - | - | . | - | -
CCC(CC)C(=O)Nc1cc(-c2cn3cccnc3n2)ccc1OC | - | . | . | . | .
O=C(NCCc1cccc(Cl)c1)c1ccc2c(c1)OCO2 | 1.5µM | 0.45µM | . | 2.6µM | 0.32µM
CCN(CC)CCCNC(=O)C(=O)Nc1ccc2nc3n(c(=O)c2c1)CCCCC3 | - | . | - | . | .
Cc1ccc(S(=O)(=O)C(CNC(=O)c2ccc(C(F)(F)F)cc2)c2ccco2)cc1 (stereo unspecified) | - | . | . | . | .
CCOC(=O)N1CCC(NC(=O)Cn2ncc3c4ccccc4n(C)c3c2=O)CC1 | 19µM | - | - | - | -
COc1ccc(CCNc2oc(-c3ccc(C)cc3)nc2C#N)cc1OC | - | - | - | - | -
Cn1cc(C(=O)N/N=C/c2cccs2)c2ccccc21 | 15µM | ? | 22µM | ? | ?
O=C(CNC(=O)c1ccc2c(c1)OCCO2)N/N=C/c1ccc([N+](=O)[O-])cc1 | - | - | . | ? | -
